Data on 40 molecules can be found in PubChem BioAssay (NCI).

Structures are written as SMILES. About 83,000 compounds went through this panel and 20% of them were active in at least one assay; those are over-represented in the sample as a whole.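 Values shown are percent growth following 48 h exposure of cells in 96-well plates to a single concentration of compound; below 10 was considered active.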 Unmarked numbers belong to inactive results. Calls of active or inactive are those of the source.

The subject of the assay is SN12C renal. As to the kind of experiment: NCI-60 one-dose screen, 48 h (100 = growth as untreated, 0 = no growth, -100 = all killed). The settings on record: 10 µM unless noted. The procedure:
Growth inhibition of the SN12C human tumor cell line is measured as a screen for anti-cancer activity. Cells are grown in 96 well plates and exposed to the test compound for 48 hours. Compounds are tested at a single concentration, which is 10^-5 M for most compounds. The reported endpoint is percent growth (GI% or GIPRCNT), where numbers from 0 - 100% represent growth inhibition, and numbers from -100% - 0 represent cell death. For example, a value of 40 represents 60% growth inhibition. A value of 0 means no net growth occurred over the course of the experiment. A value of -40 indicates 40% of cells at the beginning of the experiment died by the end of the experiment. A value of -100 means all cells are dead at the end of the experiment.
NCI-60 Human Tumor Cell Lines Screen was performed using the standard one-dose NCI protocol, which is described in more detail at https://dtp.cancer.gov/discovery_development/nci-60/default.htm.
Compounds with GIPRCNT values below 10 were considered active. Activity score was based on GIPRCNT using the following formula: […]
Score is 0 for GIPRCNT values of 100 or above, 50 for GIPRCNT values of 0, and 100 for GIPRCNT values of -100.
For the molecule `S=P(Nc1ccccc1)(Nc1ccccc1)c1ccccc1`, the growth was 104%.

Take `C/C(=C\c1cc(C(F)(F)F)n(-c2ccc(N)cc2)n1)[C@@H]1C[C@@H]2O[C@]2(C)CCC[C@H](C)[C@H](O)[C@@H](C)C(=O)C(C)(C)[C@@H](O)CC(=O)O1`: the growth was 23.1%.

With `CNC(C)Cc1ccccc1` (stereo not given) (tested in a mixture with another compound), the growth was 104%.

With `O=C(/C=C/c1ccccc1)N[C@@H](CO)Cc1cnc[nH]1`, the growth is 105%.

Consider `O=C1NC(=O)C(CN2C(=O)C3(c4ccccc42)[C@H](Cl)C(=O)N3c2ccccc2)C(=O)N1` (stereo not given in full), for which the growth was 97.4%.

With `Oc1ccc(Br)cc1CN1CCN(Cc2ccc(Cl)cc2)CC1`, the growth was 89.6%.

In the case of `COc1ccc(C2SCC(=O)Nc3c2c(C)nn3-c2nc3ccc(C)cc3s2)cc1O` (stereo not given), the growth is 49.6%.

As for `COC1=CC(=O)OC(CCc2ccc3c(c2)OCO3)C1` (stereo not given), the growth was 107%.

With `O=CN1N=C(c2ccccc2)CC1c1sc(N(CCCl)CCCl)nc1Cl` (stereo not given), the growth was 96.1%.

For `CNC(=O)Oc1cc(C(C)C)ccc1Sc1ccc(C(C)C)cc1OC(=O)NC`, the growth was 85.3%.

`C[C@]12CC[C@H](OC3OC(O)C(O)C(O)C3O)C=C1CCC1C2CC[C@]2(C)[C@@H](c3ccc(=O)oc3)CC[C@]12O` (stereo not given in full): the growth is -37.7% (active).

With `OC1(c2ccccc2F)c2ccccc2C2=NCCN21` (stereo not given), the growth is 101%.

For `N#Cc1ncc(/N=C/c2ccc(N(CCCl)CCCl)cc2)s1`, the growth is 55.9%.

Turning to `CC(C)C1c2ccc(O)cc2Oc2nc(N)c(C#N)c(N)c21` (stereo not given), the growth was 103%.

`C[C@@H]1CC[C@@H]2[C@@H]1[C@H](OC(=O)/C=C/C1CCCCC1)[C@]1(C3CCCCC3)C[C@@H](OC(=O)CO)[C@@]2(C)O1`: the growth was 31.2%.

Regarding `CCCC(C)(C)c1ccc2c(c1)OC(C)(C)[C@@H]1CC=C(C)C[C@@H]21`, the growth is 105%.

In the case of `CCCCNCCc1ccccn1`, the growth was 112%.

With `COc1ccc(OC)c(/C=C(/C)[N+](=O)[O-])c1`, the growth is 32.3%.

With `Nc1c(Br)cc2c3c(cccc13)-c1ccccc1-2`, the growth was 90.4%.

As to `NC(=O)SCC(=O)Nc1ccc([As](=O)(O)O)cc1`, the growth is 89.8%.

Consider `ClCCN(CCCl)C(c1ccccc1)c1ccc(Cl)cc1` (stereo not given), for which the growth is 41.1%.

Consider `COC(=O)C1CC2c3ccccc3C1c1ccccc12` (stereo not given), for which the growth is 97.7%.

On to `Oc1ccc(O)c2c1C1(Cl)C(Cl)=C(Cl)C2(Cl)C1(Cl)Cl`, for which the growth is 56.4%.

As for `CNC(=O)Oc1cccc(N(C)C)c1`, the growth is 94.6%.

For the molecule `CC(/C=N/N=C(N)N)=N\N=C(N)N`, the growth is 74.2%.

Take `FC(F)=C(F)c1ccccc1`: the growth is 112%.

Take `N#CC1c2ccccc2C=CN1C(=O)c1ccc(N(CCCl)CCCl)cc1` (stereo not given): the growth is 75.5%.

In the case of `CC(=O)O[C@H]1CC[C@H]2[C@@H]3CC[C@H]4CC=C(C)C[C@]4(C)[C@H]3CC[C@]12C`, the growth is 101%.

Turning to `CCC[CH2][Sn]1([CH2]CCC)[O]C(=O)c2cccc([N+](=O)[O-])c2C(=O)[O]1`, the growth was -83.4% (active).

For the molecule `CC1(C)CC(=O)CC(C)(C)N1N=O`, the growth is 106%.

Take `[Br][Pb]([c]1ccccc1)([c]1ccccc1)[c]1ccccc1`: the growth is -83.7% (active).

Take `O=[As]c1ccc(C(=O)c2ccc(Oc3ccccc3)cc2)cc1` (stereo not given): the growth was -98.4% (active).

Consider `Cc1cccc(N(C)c2cccc3c2C(=O)[Se]C3)c1C`, for which the growth is 84.8%.

As for `C[CH2][Pb]([CH2]C)([CH2]C)[O]C(=O)COc1ccccc1`, the growth is 8.52% (active).

With `C=CCN1C(=O)C(CC)(CCC(C)C)C(=O)NC1=S` (stereo not given), the growth was 101%.

For the molecule `O=S(=O)(F)c1ncnc2nc[nH]c12`, the growth was 91.8%.

Turning to `COc1ccc(/C=C\c2cc(OC)c(OC)c(OC)c2)cc1N/C=C\C(=O)c1c[nH]c2ccccc12`, the growth is 26.1%.

As to `O=C(N/N=C/c1ccc([N+](=O)[O-])o1)c1cc([N+](=O)[O-])cc([N+](=O)[O-])c1O`, the growth is 96.1%.

For the molecule `CC(=O)[O][Hg][c]1nc2c(c(=O)n(C)c(=O)n2C)n1C`, the growth was 104%.

Take `CC[C@H](C)[C@H](NC(=O)Nc1ccccc1)C(=O)N(C)[C@H](C[C@@H](OC(C)=O)c1nc(C(=O)N[C@@H](Cc2ccccc2)C[C@H](C)C(=O)OC)cs1)C(C)C`: the growth was 46.6%.
